These results are taken from PubChem BioAssay AID2685 (National Center for Advancing Translational Sciences (NCATS), 2010).

The structures appear in SMILES notation. The campaign covered roughly 320,000 compounds. About 2,100 (0.66%) were called active. Another 53% or so got no clear call; they are omitted. Calls follow the shape of the dose curve; as a rule, active = well fitted inhibition curve with a large enough effect in the signal ratio, with a control signal flat (not every such curve was filed as active); inconclusive = small, poorly fitted or top-dose-only effect, or effect the other way, or a change in a side signal; inactive = flat fitted curve, though single readings scatter; the % refers to the signal ratio. The sample as a whole holds a higher share of actives than the screen did.
Potency is read from the fitted curve at half-maximal effect.

A short description of the assay: qHTS Assay for Lipid Storage Modulators in Drosophila S3 Cells.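 As to cell number change: cells counted by Cell Tracker Red CMTPX staining in the red channel.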 As to lipid storage change, negative = inhibition: % is scaled to controls: 0 for no effect and ±100 for the full control effect. The settings on record: BODIPY lipid droplet fluorescence, 18-24 h, cells fed with added oleic acid; cell number change: measured here: cell count max response; series mostly up to 46.1 µM; lipid storage change, negative = inhibition: at the top concentration. In outline: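 Drosophila S3 cells got compounds at several concentrations plus oleic acid (400 uM solution). Laser-scanning cytometry with 488 nm excitation read lipid droplets at 500-530 nm and cells at 575-640 nm. Percent activity was relative to 20 uM Triacsin C.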
For orientation: Quantitative high-throughput screening tests each substance at several concentrations.
Regarding `CCCCN1C(=O)C(=O)N(CC(=O)Nc2cc(OCC)c(N3CCOCC3)cc2OCC)C1=O`, the “lipid storage change, negative = inhibition” value was 9.77% (inactive) and the cell number change is -17.5%.

As to `COc1cccc(NC(=O)COc2ccc(C(=S)N3CCN(C)CC3)cc2OC)c1`, the Potency is 8.2 µM (active).

With `CC12CN3CC(C)(CN(C1)C3c1ccccc1F)C2` (configuration not stated), the “lipid storage change, negative = inhibition” value is 4.33% (inactive).

`O=S(=O)(Nc1cccc(Cl)c1)c1ccc(-n2cccn2)cc1`: the molecule was classed as inactive.

As for `CCn1c(=O)cc(OCC(=O)Nc2ccccc2N2CCN(C)CC2)c2ccccc21`, the “lipid storage change, negative = inhibition” value is -3.92% (inactive) and the cell number change is 6.65%.

Regarding `COc1ccc(C2=NC(C)(C)Cc3cc(OC)c(OC)cc32)cc1`, the “lipid storage change, negative = inhibition” value was 14.1% (inactive) and the cell number change is -1.73%.

As to `CN(C)S(=O)(=O)N1CCN(c2cc(Cl)ccc2Cl)CC1`, the “lipid storage change, negative = inhibition” value is 16.6% (inactive) and the cell number change is -20.4%.

As for `O=C1CN(C(=O)c2ccccc2F)C(c2ccc(F)cc2)c2cc(Br)ccc2N1` (configuration not stated), the “lipid storage change, negative = inhibition” value was -0.107% (inactive) and the cell number change is -12.8%.

Take `CC1CCN(CCCNC(=O)C2CCC(CNS(=O)(=O)c3cccc4nsnc34)CC2)CC1` (configuration not stated): the result was inactive.

Take `O=[N+]([O-])c1ccc2c(c1)c1ccccc1n2CCO`: the “lipid storage change, negative = inhibition” value is -5.42% (inactive) and the cell number change was 0.129%.

With `Cc1cc(=O)oc(C)c1C(=O)NCCCN1CCN(c2ccc(F)cc2)CC1`, the call was inactive and the cell number change was 2.43%.

As for `CCOC(=O)CSc1nnc(-c2ccc3ncccc3c2)n1C`, the “lipid storage change, negative = inhibition” value was 19.8% (inactive) and the cell number change was -5.02%.

As for `COc1ccc(OC)c(NS(=O)(=O)c2ccc(Cl)nc2)c1`, the “lipid storage change, negative = inhibition” value is -10.3% (inactive) and the cell number change stood at 7.58%.

As for `CCN(C(=O)COC(=O)/C=C/c1ccc(O)c(OC)c1)C1CCS(=O)(=O)C1` (configuration not stated), the Potency is 13 µM (active) and the cell number change came to -23.9%.

For `COc1ccc(Cc2c(Cl)ncnc2Cl)cc1`, the Potency is 18.4 µM (active) and the cell number change turned out to be -13.7%.

With `COC(=O)c1cc(C(=O)Nc2cccc(C)n2)cc([N+](=O)[O-])c1`, the outcome was inactive.

`Cc1ccc2nsnc2c1NC(=O)c1ccc([N+](=O)[O-])o1`: the Potency is 18.4 µM (active) and the cell number change is 0.87%.

Turning to `CC(C)=CC(=O)O[C@@H]1Cc2cc3ccc(=O)oc3cc2OC1(C)C`, the “lipid storage change, negative = inhibition” value is 13.2% (inactive) and the cell number change worked out at -1.68%.

With `CC1CCC(=O)N(CCSc2ccccc2)CC1` (configuration not stated), the “lipid storage change, negative = inhibition” value was -4% (inactive).

Turning to `COC(=O)c1cc(NC(=O)CN2CCN(C(C)=O)CC2)cc(C(=O)OC)c1`, the “lipid storage change, negative = inhibition” value was -5.4% (inactive) and the cell number change amounted to 15.4%.

On to `CSc1nnc(-c2sc3cc(Cl)ccc3c2Cl)n1C`, for which the Potency was 23.1 µM (active) and the cell number change is -10.5%.

For `CC(C)(C)NC(=O)NC(=O)CN1CCCc2ccccc21`, the “lipid storage change, negative = inhibition” value was -1.35% (inactive) and the cell number change turned out to be -16.4%.

As to `CCOc1ccc(CCNC(=O)c2ccc3ccccc3n2)cc1OCC`, the Potency was 8.2 µM (active) and the cell number change was -6.07%.

Turning to `NC(=O)c1ccc(Oc2ccc(-c3nnco3)cc2)c([N+](=O)[O-])c1`, the outcome was inactive and the cell number change came to 16.7%.

On to `CCOCCCn1c(=S)[nH]c2cc(C(=O)NCCc3ccccc3)ccc2c1=O`, for which the outcome was inactive.

On to `CCCCNC(=O)CN(c1cc(C(F)(F)F)ccc1Cl)S(C)(=O)=O`, for which the “lipid storage change, negative = inhibition” value was 2.61% (inactive) and the cell number change is 5.68%.

For `CCN1CCN(Cc2ccc(OCc3ccccc3)c(OC)c2)CC1`, the “lipid storage change, negative = inhibition” value was -9.35% (inactive) and the cell number change stood at -5.92%.

As for `Oc1ccc[n+](CCCCC[n+]2cccc(O)c2)c1`, the “lipid storage change, negative = inhibition” value was -6.79% (inactive) and the cell number change stood at -10%.

Consider `COc1ccc(CNC(=O)CC2(CC(=O)O)CCCCC2)cc1`, for which the “lipid storage change, negative = inhibition” value was -10.1% (inactive) and the cell number change worked out at -16.2%.

Turning to `O=C1C(=O)c2ccccc2C([O-])=C1[n+]1ccccc1`, the “lipid storage change, negative = inhibition” value is -4.48% (inactive) and the cell number change was 19.4%.

In the case of `CS(=O)(=O)N1CCC(C(=O)NCC2CCCO2)CC1` (configuration not stated), the Potency is 2.31 µM (active) and the cell number change was determined as -2.74%.

As for `CCN1C(=O)[C@H]2[C@@H](c3ccc(C)cc3)N3C(=O)N(c4ccc(C(F)(F)F)cc4)C(=O)[C@@]3(CC)[C@H]2C1=O`, the “lipid storage change, negative = inhibition” value is -0.378% (inactive) and the cell number change turned out to be -7.19%.

As for `O=C(OCc1cc(Cl)ccc1OC(F)F)c1cc(S(=O)(=O)O)ccc1O`, the Potency is 1.64 µM (active) and the cell number change is -6.52%.

Turning to `Cc1cccc(C(=O)Nc2nnc(S(=O)(=O)N3CCOCC3)s2)c1`, the “lipid storage change, negative = inhibition” value is -27.6% (inactive) and the cell number change was -0.612%.

For `Cc1ccc(-n2nc(C)c3c(C)c(CCC(=O)O)c(C)nc32)cc1C`, the “lipid storage change, negative = inhibition” value was -1.95% (inactive) and the cell number change is 9.26%.

Take `CC(=O)Nc1ccc(NC(=O)C(C)OC(=O)CCc2nc3ccccc3s2)cc1` (configuration not stated): the molecule was classed as inactive and the cell number change was 4.88%.

For `COCCCNC(=O)CN(c1cc(OC)ccc1OC)S(=O)(=O)c1ccccc1`, the molecule was called inactive and the cell number change is 13.9%.

In the case of `CCNc1nc(N)nc(-c2cc(Cl)ccc2OC)n1`, the Potency was 3.66 µM (active) and the cell number change is -11.6%.

In the case of `COc1cccc(-c2cc(C(=O)N/N=C/c3ccco3)c3ccccc3n2)c1`, the “lipid storage change, negative = inhibition” value was -13.5% (inactive).

Consider `O=Cc1ccccc1OS(=O)(=O)c1ccccc1`, for which the “lipid storage change, negative = inhibition” value is -12.7% (inactive) and the cell number change is -9.79%.

Consider `Cc1ccc(OCC(=O)Nc2ccc(N3CCN(S(C)(=O)=O)CC3)cc2)cc1`, for which the outcome was inactive and the cell number change is 18.1%.

For `CCS(=O)(=O)Nc1cccc(-c2ccc3nnc(-c4cccnc4)n3n2)c1`, the Potency is 5.8 µM (active) and the cell number change was -27%.

As to `Cc1sc(NC(=O)/C=C/c2ccco2)c(C(=O)O)c1C`, the “lipid storage change, negative = inhibition” value is -1.31% (inactive) and the cell number change was found to be 4.19%.

Take `CC1(C)Cc2c(c(=S)nc(-c3ccccc3)n2CCOCCO)CO1`: the “lipid storage change, negative = inhibition” value was 0.774% (inactive) and the cell number change amounted to 4.5%.

For the molecule `CCS(=O)(=O)c1ncc(Cl)c(C(=O)Nc2ccc(S(=O)(=O)N3CCCC(C)C3)cc2)n1` (configuration not stated), the Potency is 0.146 µM (active) and the cell number change is -27.2%.

As to `Cc1cc(/C=N/N2CCN(C)CC2)c(C)n1-c1ccccc1F`, the molecule was classed as inactive.

Take `O=C(Nc1cccc(-n2cnnn2)c1)c1cccs1`: the outcome was inactive and the cell number change is -3.63%.

Consider `CN(C)CCOc1ccc(C(C)(C)c2ccccc2)cc1`, for which the “lipid storage change, negative = inhibition” value is 13.9% (inactive) and the cell number change was 10.7%.
